From PubChem BioAssay
Luc counter – counter-screen: inhibitors of Kinase-Glo firefly luciferase; hit rate 0.28% among 200,000; Kinase-Glo luciferase, ATP luminescence, 8 min; AID 1379; Potency, µM (titrated, usually from 38.3 µM), without a hit: at the highest dose activity change, negative = inhibition, hits mostly inhibitors; note: % is set by controls: 0 for no effect and ±100 for the full control effect; nearly all actives have a fitted effect of over 60% in size
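Inhibition of Kinase-Glo luciferase light generation was assessed at 10 uM ATP in pH 7.2 imidazole buffer, with luminescence measured after eight minutes at ambient temperature.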
SMN2 splice up – SMN2 splice variant enhancement | HEK293 SMN2-luciferase splicing reporter, luminescence, 30-36 h | AID 1458 | Potency, µM (doses to about 46.1 µM), without a hit: top-dose activity change, positive = activation, most hits filed as activators | hit rate 2.8% among 210,000; note: % of control where 0% means no effect; nearly all actives have a fitted effect of over 55% in size
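HEK293 cells carry an SMN2 […]–luciferase reporter in which exon 7 inclusion puts luciferase in frame. Cells were plated 10-12 h before compound addition, then incubated 30-36 h at 37C. ONE-Glo luminescence was read; sodium butyrate at 4.5 mM final served as control.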
FLuc modulator – firefly luciferase modulation, counter-screen for miR-21 project; P08659; purified FLuc, Km substrates, luminescence inhibition; Potency, µM (titrated, usually from 57.5 µM), inactives show at the highest dose activity change, negative = inhibition, actives largely listed as inhibitors; hit rate 6.9% among 360,000; AID 588342;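 note: plate controls were vehicle for no effect and reference inhibitor for full effect; nearly all actives have a fitted effect of over 55% in size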
Target sequence (P08659 whole entry, looked up): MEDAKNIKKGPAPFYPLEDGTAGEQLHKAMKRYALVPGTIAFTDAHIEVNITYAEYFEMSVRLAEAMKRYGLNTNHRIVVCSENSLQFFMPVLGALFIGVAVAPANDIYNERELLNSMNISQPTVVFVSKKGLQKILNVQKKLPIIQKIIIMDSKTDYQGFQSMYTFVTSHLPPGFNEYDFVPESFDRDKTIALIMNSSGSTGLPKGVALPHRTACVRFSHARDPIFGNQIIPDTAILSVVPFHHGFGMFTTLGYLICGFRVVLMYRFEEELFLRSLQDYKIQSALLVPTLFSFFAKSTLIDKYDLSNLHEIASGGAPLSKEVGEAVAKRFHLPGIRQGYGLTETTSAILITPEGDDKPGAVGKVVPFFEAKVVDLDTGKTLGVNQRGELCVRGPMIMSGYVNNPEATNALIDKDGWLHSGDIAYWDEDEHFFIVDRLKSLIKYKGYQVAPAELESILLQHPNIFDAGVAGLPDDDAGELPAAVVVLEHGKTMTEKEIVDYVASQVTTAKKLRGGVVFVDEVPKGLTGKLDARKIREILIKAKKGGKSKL
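Purified P. pyralis luciferase (10nM final) with 10uM D-luciferin and 10uM ATP (Km levels) in 50mM Tris acetate pH 7.5, 10mM Mg acetate, 0.01% Tween-20, 0.05% BSA; qHTS 6-point titration, ~60 µM downward; luminescence read.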
Rab9 prom act – Rab9 promoter activation | Potency, µM (highest dose often 9.22 µM), for inactives: at the top dose activation, negative = inhibition, actives largely listed as activators | AID 485297 | Huh7 Rab9 promoter-luciferase reporter, luminescence, 24 h | hit rate 2.8% among 320,000; note: % of control where 0% means no effect; nearly all actives have a fitted effect of over 60% in size
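Quantitative HTS format; Huh7 Rab9-luciferase reporter cells (1500/well) receive compound 2 h post-plating, incubate 24 h at 37 °C, then get luciferase reagent for 10 min before luminescence reading.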
NPC1 promoter act – NPC1 promoter activation; Huh7 NPC1 promoter luciferase reporter, 24 h; Potency, µM (doses to about 9.22 µM), without a hit: at the top dose activation, most hits filed as activators; hit rate 2.4% among 320,000; AID 485313; note: % of control where 0% means no effect; nearly all actives have a fitted effect of over 60% in size
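Luminescence read-out of NPC1 promoter-driven luciferase in stably transfected Huh7 cells; compounds delivered in DMSO and left 24 h at 37C, 5% CO2, qHTS titration format.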
ELG1 genotoxic – genotoxicity induction in ELG1-luciferase HEK293T cells; HEK293T ELG1-luciferase reporter, luminescence, 16 h; Potency, µM (series often up to 46 µM), inactives show top-dose activity change, positive = activation, usual class: activators; hit rate 1.3% among 330,000; AID 504466; note: % of control where 0% means no effect; nearly all actives have a fitted effect of over 60% in size
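Screening used a luciferase reporter fused to human ELG1 in HEK293T cells. Luminescence was read on a CCD plate imager after 16 hr exposure and 30 min ONE-Glo incubation.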
An asterisk follows results filed as active; ? = inconclusive; nt = no result shown; [ ] = dose if it differs, or a comment. Rows were chosen to be rich in hits. Some 7.3% of all compounds tested hit in one or more screens of this group. Calls come from the whole dose curve; as a rule, active = well fitted curve in the direction sought with a large enough effect; inconclusive = small, poorly fitted or top-dose-only effect, or another doubt; inactive = no such curve, though single readings can be large; an effect the other way counts as inactive or inconclusive. Potency is the fitted concentration of half-maximal effect.

SMILES	Luc counter	SMN2 splice up	FLuc modulator	Rab9 prom act	NPC1 promoter act	ELG1 genotoxic
COC(=O)c1ccc2c(c1)C(C)(C)C(/C=C/c1ccc(O)cc1)=[N+]2C	?	-93.3%	13.5µM*	-36.4%	-36.8%	?
COc1ccc(-c2csc(C)n2)cc1Br	-5.6%	16.6%	15.1µM*	24.7%	13.7%	?
COc1cccc([C@@H]2Oc3ccc(OC)cc3C[C@H]2OC(=O)NS(=O)(=O)c2ccc(F)cc2)c1	-1.8%	3.5%	nt	nt	nt	nt
CS(=O)(=O)c1ccc2nc(NC(=O)CCNC(=O)c3ccc([N+](=O)[O-])cc3)sc2c1	nt	nt	-7.1%	14.8%	9.0%	13.9%
O=C(Oc1ccc(-c2cnc3ccccc3n2)cc1)c1ccco1	?	?	0.269µM*	?	?	16.4µM*
Cc1cc(-c2cc(C)c(O)c(C(C)(C)C)c2)cc(C(C)(C)C)c1O	0.6%[7.66 µM]	-8.6%[9.22 µM]	nt	nt	nt	nt
Cc1ccc(NC(=S)NCc2ccccn2)cc1	-3.0%	11.3%	-6.4%	23.5%	0.2%	1.0%
Cc1c2cnn(CC(=O)NC(C)C)c(=O)c2c(C)n1Cc1ccccc1Cl	nt	8.5%	?	nt	nt	nt
CCc1ccc(C(=O)CN2CCSC2=N)cc1	-5.5%	?	3.01µM*	0.708µM*	1.58µM*	?
O=C(Nc1ccc2oc(-c3ccncc3)nc2c1)c1ccccc1	-2.7%	-16.3%	-0.3%	-1.6%	-3.9%	2.1%
CCc1nn2c(=O)cc(COC(=O)c3ccc(NC(=O)c4cccs4)cc3)nc2s1	nt	nt	-0.7%	nt	nt	nt
N#C/C(=C\c1ccccn1)c1nc2ccccc2s1	-18.9%	15.1%	3.38µM*	?	1.7%	?
Cc1cc(/C=C(\C#N)C(=O)Nc2ccccc2F)c(C)[nH]1	-1.7%	nt	2.13µM*	0.562µM*	1.12µM*	?
CCc1ccc(S(=O)(=O)c2cn(C)c3cc(N4CCC(C)CC4)c(F)cc3c2=O)cc1	nt	nt	-1.7%	nt	nt	nt
Nc1ccccc1Nc1cc(-c2cccc(Cl)c2)nn1-c1ccccc1	-0.6%	12.0%	26.9µM*	3.2%	6.5%	0.9%
Cc1nnc(C)n1/N=C/c1cc2ccccc2nc1Cl	5.1%	16.9%	-2.5%	-3.6%	-1.4%	5.2%
Cc1ccc(-c2nc3c(c(SCC(=O)Nc4cccc(C(=O)O)c4)n2)Cc2cccc(C)c2O3)cc1	nt	6.9%	?	-2.4%	7.8%	nt
COCCNc1nc2ccccc2n1CC(=O)c1ccc(OC)c(OC)c1	nt	nt	-0.9%	-1.3%	-0.3%	-4.7%
O=S(=O)(O)c1cc(O)c2c(N=Cc3ccccc3O)cc(S(=O)(=O)O)cc2c1	2.3%[7.66 µM]	4.0%[9.22 µM]	nt	nt	nt	nt
COc1cccc(Nc2nc(-c3ccc(O)cc3)cs2)c1	-2.3%	0.5%	15.1µM*	9.7%	?	?
CCCSC1=N/C(=C\C=C\c2ccco2)C(=O)S1	5.4%	-6.1%	10.7µM*	0.5%	-2.0%	-0.2%
CCOc1cc(/C=C2\NC(=S)N(c3c(C)n(C)n(-c4ccccc4)c3=O)C2=O)ccc1O	-0.6%	3.0%	-0.9%	-5.0%	-4.0%	2.1%
Cc1cc2nc3c(c(=O)n2[nH]1)CCCC3	-0.1%	26.5%	-1.4%	1.2%	0.3%	5.3%
O=C(N/N=C/c1ccc(OC(=O)c2ccccc2Cl)cc1)c1ccccn1	nt	nt	1.51µM*	?	2.82µM*	8.2µM*
Cc1ccccc1Cn1c(=O)n(CCc2ccccc2)c(=O)c2sc3ccccc3c21	nt	6.3%	-12.8%	nt	nt	nt
Cc1cc(C(=O)O)ccc1N/C=C1\CCCC(C)C1=O (stereo unspecified)	-6.3%	?	0.953µM*	?	?	?
Cc1cc(N/N=C/c2ccco2)c2ccccc2n1	-1.2%	1.7%	-15.8%	-2.7%	3.8%	0.3%
COc1cc(OC)c2c(-c3cccc(-c4ccc(N(C)C)cc4)c3)cc(=O)oc2c1	0.8%[39.9 µM]	nt	nt	nt	nt	2.59µM*
